Consider three compounds from PubChem BioAssay AID651871 (Sanford-Burnham Center for Chemical Genomics, 2012).

SMILES strings stand for the structures.

The test system of this test is HL-1. The experiment in a line: cardiomyocyte survival under oxidative or metabolic stress – cell-based, panel, H9c2 and HL-1, ATP luminescence, set 2, SAR follow-up (AID 651871).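 Note: cells exposed to stressor for 2 h before ATP readout; reference of the scale not given here.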 To be noted: H9c2/HL-1 cardiomyocytes, 2-deoxyglucose stress, with 2-deoxyglucose, run 13, at 79 µM (top of the series).
Regarding `CCOC(=O)c1cccc(NC(=O)CNC(=O)c2cc(-c3cc(OC)c(OC)c(OC)c3)nc3ccccc23)c1`, the activity (protection/inhibition) turned out to be 66.6%.
Take `COc1ccc2c(c1OC)C(=O)N1c3ccccc3C(=O)N(Cc3cccc(Cl)c3Cl)C21` (stereo not drawn): the activity (protection/inhibition) is -9.86%.
The same measure for `COc1ccc2nc(-c3cc(OC)c(OC)c(OC)c3)cc(C(=O)NCC(=O)Nc3ccc(C(C)=O)cc3)c2c1`: 55.5%.
